Reference: PubChem BioAssay AID2284058 (EPA ToxCast)
Activity calls are given as the source filed them. The calls were made as follows: active = hit-call score of the fitted dose curve at least 0.9, where 1 is the maximum; inactive = score below 0.9.

Biological target: CYP2C9, CYP2C9 (gene 1559) (UniProt P11712)
Assay: ERF_FR_ADME_hCYP2C9: Eurofins (ERF) CYP450-related Enzyme Activity (ADME) Assay for CYP2C9
Method: ERF_FR_ADME_hCYP2C9 is a biochemical, single-readout assay that uses extracted gene-proteins in a cell-free assay. Measurements were taken 0.66 hour after chemical dosing in a 96-well plate. See CYP2C9 inhibition (recombinant, MFC substrate).ERF_FR_ADME_hCYP2C9 is an assay component calculated from the ERF_FR_ADME_hCYP2C9 assay. It is designed to measure enzyme activity using a type of enzyme reporter as detected by fluorescence intensity of HFC with fluorimetry technology.Data from the assay component ERF_FR_ADME_hCYP2C9 was analyzed at the assay endpoint, ERF_FR_ADME_hCYP2C9, in the positive analysis fitting direction relative to acetonitrile as the negative control and baseline of activity. Using a type of enzyme reporter, loss-of-signal activity can be used to understand changes in enzymatic activity as they relate to gene CYP2C9. To generalize the intended target to other relatable targets, this assay endpoint is annotated to the cyp intended target family, where the subfamily is steroidogenesis-related.
Human cells are incubated for 15 minutes at 37C with Diclofenac as substrate and Sulfaphenazole as control inhibitor. Test Sample Requirements: Minimum for 1) Screen: 25 ul of 10 mM stock -OR- 1 mg (pre-weighed) for 10 uM final testing. 2) Dose Response: 60 ul of 10 mM stock -OR- 1 mg (pre-weighed). […]

CYP2C9, CYP2C9 (gene 1559), sequence (P11712 whole entry, looked up): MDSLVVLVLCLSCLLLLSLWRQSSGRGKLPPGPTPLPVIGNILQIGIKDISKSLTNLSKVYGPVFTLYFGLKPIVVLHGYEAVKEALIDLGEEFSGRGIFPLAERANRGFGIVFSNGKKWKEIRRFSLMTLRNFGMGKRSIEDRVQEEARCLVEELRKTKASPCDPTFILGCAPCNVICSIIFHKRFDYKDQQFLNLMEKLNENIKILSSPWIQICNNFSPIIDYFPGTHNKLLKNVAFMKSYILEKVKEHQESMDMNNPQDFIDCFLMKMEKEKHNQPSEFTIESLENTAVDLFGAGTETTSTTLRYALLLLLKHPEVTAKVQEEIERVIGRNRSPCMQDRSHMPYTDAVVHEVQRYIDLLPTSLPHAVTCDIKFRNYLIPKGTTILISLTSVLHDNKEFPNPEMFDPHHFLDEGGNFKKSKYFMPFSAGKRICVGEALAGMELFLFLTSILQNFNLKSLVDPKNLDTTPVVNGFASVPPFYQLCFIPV

Row | SMILES | AC50
1 | O=C(/C=C/c1ccc(O)cc1)CC(=O)/C=C/c1ccc(O)cc1 | 502 nM (active)
